Assay outcomes: PubChem BioAssay, National Center for Advancing Translational Sciences (NCATS)
BRCA1 expr up – BRCA1 expression activation; MCF7-BRCA1-FFLuc reporter, luminescence, 48 h; response scale: scaled: vehicle 0%, 10 µM genistein 100%; Potency, µM (series often up to 46.1 µM), for the others: at the top dose activation, hits mostly activators; 380,000 tested, 1.1% active; note: potency is the fitted concentration of half-maximal effect; nearly all actives have a fitted effect of over 80% in size
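Reporter cells (MCF7, BRCA1 promoter-firefly luciferase) received library compounds across a concentration series for 48 h. End-point luminescence was measured and concentration-effect curves derived after normalization.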
TCR activator – activators of T cell receptors; primary human leukocytes, anti-CD3, IL-2 HTRF, 48 h; 330,000 tested, under 10 active; Potency, µM (doses to about 9.22 µM), without a hit: at the highest dose activation of IL-2 secretion, most hits filed as activators; AID 504894; note: % of control where 0% means no effect
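Readout: HTRF IL-2, Eu-cryptate/d2 antibody pair, 320nm excitation, 665nm emission. Stimulus: a-CD3 beads, no co-stimulation. Cells: primary human leukocytes. Exposure: 48 hr with compound.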
pAkt inh – blocks phosphorylation of Akt | Neuro2A IGF-stimulated pAkt S473 HTRF, 20 min; stronger effect = lower value | activity change, % for hits at 50 µM | 360,000 tested, 0.32% active | AID 651550; in the data active = activity change below about -80%; inconclusive = mostly about -51% to -80%; note: % is set by controls: 0 for no effect and ±100 for the full control effect
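Neuro2A cells (4,500/well, DMEM with 0.5% FBS) were treated with compound at a single 50 µM final concentration, stimulated with 6 nM IGF for 20 min at 37 °C, and lysed. Phospho-Akt Ser473 was read by HTRF as 665/615 ratio ×10^4.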
PINK1 expr mod – modulators of PINK1 expression; AID 624263; Potency, µM (top dose mostly 76.6 µM), for inactives: at the highest dose activation (PINK1 increase), actives largely listed as activators; PINK1 immunofluorescence, high-content cytometry, 24 h; 410,000 tested, 0.2% active; active = well fitted activation curve with a large enough effect; inconclusive = small, poorly fitted or top-dose-only effect; cell line not stated here; note: potency is the fitted concentration of half-maximal effect; % of control where 0% means no effect; nearly all actives have a fitted effect of over 65% in size
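Readout is PINK1 immunofluorescence, quantified alongside mitochondrial, cell and nuclear markers by laser-scanning microplate cytometry. Cells from a stable line were exposed to compound titrations (5 concentrations) for 24 hours, with CCCP controls.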
The depositor's hits bear a star; i = inactive; ? = inconclusive; . = not tested or not shown; [ ] = dose if it differs, or a comment. Rows were chosen to be rich in hits. Some 1.5% of all compounds tested hit in one or more screens of this group. Unless noted, calls come from the whole dose curve; as a rule, active = well fitted curve in the direction sought with a large enough effect; inconclusive = small, poorly fitted or top-dose-only effect, or another doubt; inactive = no such curve, though single readings can be large; an effect the other way counts as inactive or inconclusive.

SMILES	BRCA1 expr up	TCR activator	pAkt inh	PINK1 expr mod
CCCCSc1c(C)c2cc3c(cc2[nH]c1=O)OCO3	8.8%	.	i	5.62µM*
O=C(NC(=O)c1ccc(C(F)(F)F)cc1)Nc1ccc(-c2cnco2)cc1	10.9%	0.9%	i	12.6%
CCOC(=O)C1(Cc2cccc(OC)c2)CCCN(C(=O)CCN2CCCO2)C1 (centres undefined)	3.98µM*	1.1%	i	0.6%
Cc1ccc(-c2csc3ncnc(-n4nc(C)cc4N)c23)cc1	-0.9%	4.6%	i	-2.6%
N/C(Cc1cccs1)=N\OC(=O)COc1ccc(Cl)cc1Cl	11.2µM*	-0.5%	i	4.1%
COc1ccc(C(=O)N2CCC3(CCN(C)CC3)CC2)cc1	.	.	.	-0.3%
COc1cccc(C2(CC(=O)N3CCC(c4nc5ccc(F)cc5[nH]4)CC3)CC(=O)N(C)C2=O)c1 (centres undefined)	.	.	.	1.5%
O=C(/C=C/c1ccccc1)c1ccccn1	9.7%	0.5%	-119.3%*	24.7%
CCN(CC)CCCNC(=O)CN1N=C(c2ccccc2)CCC1=O	.	.	.	0.1%
Cn1cc(CN2CCOc3ccc(C(O)C4CCCCC4)cc3C2)cn1 (centres undefined)	.	.	.	0.0%
N#Cc1ccccc1NC(=O)c1ccc2c(Cl)c3c(nc2c1)CCCC3	6.31µM*	-0.1%[46.1 µM]	i	-0.7%
O=C(Nc1cccc(F)c1)Nc1ccc2c(c1)CCC2	2µM*	-3.8%	i	11.9%
O=C(c1ccccc1-n1cccn1)N1CCOc2c(cc(-c3ncc(C(F)(F)F)cc3Cl)cc2OCC2CCCO2)C1 (centres undefined)	.	.	.	-0.7%
O=S(=O)(NCc1nnc2n1CCN(Cc1ccccc1Cl)CC2)c1ccccc1	.	.	.	-0.1%
CC(C)c1nnc(NC(=O)COc2ccccc2[N+](=O)[O-])s1	10µM*	-3.4%	i	0.1%
Cc1cccc(NC(=O)c2cnn3ccccc23)c1C	12.6µM*	-4.7%	i	-0.6%
C=CCn1c2ccccc2c(=O)c2cc(C#CC3(O)CCCCC3)ccc21	?	6.8%	i	3.4%
Nn1c(COc2ccc(Cl)cc2)nc2ccccc2c1=O	5.62µM*	0.6%[46.1 µM]	i	1.2%
CCOC(=O)Nc1nc2ccccc2s1	5.62µM*	.	i	-0.9%
O=C1CCCC2=C1C1(CCCC1)N=C(Nc1nc3ccccc3s1)N2	-12.1%	.	i	11.2µM*
Cc1[nH]n(-c2cccc(Cl)c2)c(=O)c1C=NC12CN3CN(CN(C3)C1)C2	1.7%	-12.4%	i	0.8%
COC(=O)c1c(OCC2CCCN(C)C2)cc(=O)n2c1CCN(Cc1ccc(OC)c(O)c1)CC2 (centres undefined)	.	.	.	-0.3%
CCCCCOc1ccc(NC(=O)c2cc(SC)ccc2Cl)cc1	-32.8%	1.5%[46.1 µM]	i	14.1µM*
O=C(Oc1ccc(-c2nccc(-c3ccccn3)n2)cc1)c1cccc(C(F)(F)F)c1	89.7%	3.1%	-95.7%*	6.8%
CC(C)(C)c1nnc(NC(=S)Nc2ccccc2)s1	2.82µM*	-3.8%	i	10.8%
SMILES	BRCA1 expr up	TCR activator	pAkt inh	PINK1 expr mod
COC(=O)c1ccc(CN2CCOc3ccc(C(O)c4cccnc4)cc3C2)cc1 (centres undefined)	.	.	.	-1.0%
CCS(=O)(=O)Nc1cc(C(=O)N[C@H]2CCCCNC2=O)c2c(c1)nc(-c1ccccc1)n2C	.	.	.	0.1%
CC(=O)c1oc2ccccc2c1N	-7.3%	-3.2%	i	7.5%[38.3 µM]
C=CCn1c(SCC(=C)C)nc2c1c(=O)[nH]c(=O)n2C	-15.8%	0.1%	i	-0.8%
Cc1ccc(-c2noc(-c3cc4ccccc4oc3=O)n2)cc1	58.4%	0.3%	i	2.5%
CCOC(=O)N1CCN(C(=O)c2ccc(-c3ccccc3OC)nc2N2CCC(N3CCCC(CO)C3)CC2)CC1 (centres undefined)	.	.	.	-0.4%
Nc1nc(N)c2c(Oc3ccc(F)cc3)cccc2n1	-7.3%	.	.	0.9%
COC(=O)c1c(NC(=O)CC2Nc3ccccc3NC2=O)sc(C)c1C (centres undefined)	-43.3%	-19.3%	i	?
Cc1ccc(NC(=O)c2ccco2)c([N+](=O)[O-])c1	7.94µM*	-2.4%	i	0.7%
O=C(c1ccccc1)c1ccc2c(c1)OCCOCCOCCO2	39.8%	-0.5%	i	1.6%
N#C/C(=C\c1ccc(OCc2ccccc2)cc1)C(=O)Nc1ccc(C(=O)O)cc1	11.2µM*	2.0%	i	-0.5%
O=C(c1ccc2c(c1)CCN2S(=O)(=O)c1ccc(Cl)cc1)N1CCN(c2ccccc2F)CC1	.	.	.	0.3%
CN(C)S(=O)(=O)N1CCc2ccc(NC(=O)c3ccccc3Cl)cc2C1	76.9%	1.4%	i	0.5%
C/C(=N\Nc1cc(N2CCOCC2)ncn1)c1ccccc1	1.78µM*	-2.7%	i	-1.7%
COc1cccc(CNC(=O)CN2C(=O)CSc3ccc(S(=O)(=O)N(C)C)cc32)c1	9.2%	.	.	0.6%
COc1cccc(-c2nc3ccc(C(=O)N4CCCC(O)C4)cc3o2)c1 (centres undefined)	3.16µM*	2.8%	i	-0.7%
Cn1cc(CN2CCC(C3(c4ccccn4)NC(=O)N(CC4CCCO4)C3=O)CC2)c2ccccc21 (centres undefined)	.	.	.	-0.8%
CCCCCCN1C=CC(=C/C=C(\C#N)C(=O)OCC)C=C1	-17.1%	-2.1%	i	12.6µM*
Cc1cc(C)c2c(N)c(C(=O)Nc3ncc(C)s3)sc2n1	-84.7%	-0.5%[46.1 µM]	-94.1%*	-0.6%
COC(=O)c1c(OCc2ccccn2)cc(=O)n2c1CCN(C(=O)c1cc(C(C)C)nn1C)CC2	.	.	.	1.1%
C=CCn1c2ccccc2c(=O)c2cc(C#CC[C@@H](C)O)ccc21	3.55µM*	2.1%	i	0.3%
CCNc1ncc2nc(-c3cn(C)c4ccccc34)c(=O)n(-c3ccc(OC)cc3)c2n1	.	.	.	28.2µM*
Cc1cc(C)n(Cc2cccc(C(=O)NCC3Cc4cccc(-c5ncccn5)c4O3)c2)n1 (centres undefined)	.	.	.	-0.6%
O=C(Cn1cc(SCc2cccc(F)c2)c2ccccc21)N1CCOCC1	.	.	.	0.9%
Cc1cc(C(F)(F)F)c2c(=O)[nH]c(=O)n(Cc3ccccc3)c2n1	-10.5%	-17.2%	i	13.8%
SMILES	BRCA1 expr up	TCR activator	pAkt inh	PINK1 expr mod
O=C(c1cc(COc2ccc(F)cc2Cl)on1)N1CCSCC1	6.31µM*	8.6%	i	1.3%
Cc1cc(F)ccc1S(=O)(=O)Nc1ccccc1C(=O)Nc1ncn[nH]1	-20.9%	1.2%	i	1.8%
Cc1cccc(N(C(=O)c2nsc(Cl)c2Cl)C(C(=O)NC2CCCC2)c2ccc(O)cc2)c1C (centres undefined)	-87.7%	-0.9%	i	44.7µM*
O=c1[nH]c(CN2CCN(c3ccccc3O)CC2)nc2ccccc12	-3.5%	-21.8%	-110.2%*	0.7%
Fc1ccc(NC(=S)Nc2nccs2)cc1	3.16µM*	-8.0%	i	3.3%
O=C(NC1CCCCCC1)c1cc2ccccc2oc1=O	65.6%	5.3%	i	1.6%
COc1ccc(S(=O)(=O)N(C)CC(=O)NC2CCCC2)cc1Cl	-19.4%	-3.5%	-110.1%*	-2.1%
